17 compounds from PubChem BioAssay can be followed below.

Assay [1] deals with Plasmodium falciparum Sir2 (PF13_0152, Sir2A). The assay is described as follows: pfSir2 binders on small-molecule microarrays, primary screen, biochemical, small-molecule microarray, 635 nm fluorescence (AID 1098).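 Further: score merges spot fluorescence intensity with its signal-to-noise ratio.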 The settings on record: small-molecule microarray binding, fluorescence 635 nm; higher = more signal.
Assay [2] in a line: small-molecule microarray binders of probe aDKK1, primary screen, biochemical, biotinylated probe, 635/667 nm fluorescence (AID 1099).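 Further: score merges 667nm spot fluorescence with signal to noise across triplicate slides; reference of the scale not given here.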 The following applies: higher = more signal.
Assay [3] can be described thus: small-molecule microarray binders of probe aCHRDL2, primary screen, biochemical, biotinylated probe, 635/667 nm fluorescence (AID 1100). The following applies: higher = more signal.
Assay [4] is described as follows: splicing luciferase reporter signal modulators, primary screen, spliceosome inhibition project, cell-based, HEK293, splice +/- reporter (AID 1101).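 Further: HEK293 cells carrying a splicing-competent luciferase reporter gene; test concentration not given here.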 The following applies: luminescence, 24 h, higher = more signal, called active from +8 up or from −8 down.
Assay [5] has as its target Fibroblast growth factor 10 (Homo sapiens) (UniProt O15520). Briefly: FGF10 binders on small-molecule microarrays, primary screen, biochemical, small-molecule microarray, 635 nm fluorescence (AID 1102). The following applies: FGF10 binding, fluorescence 635 nm, higher = more signal.
The test system of assay [6] is glycogen synthase kinase-3 (GSK3A per assay name; protocol says GSK3B). Briefly: GSK3 binders on small-molecule microarrays, primary screen, biochemical, small-molecule microarray, 635 nm fluorescence, GSK3A (AID 1103). Further: the record names both GSK3A and GSK3B. The settings on record: small-molecule microarray binding, fluorescence 635 nm; higher = more signal.
Assay [7] deals with Epidermal growth factor receptor (Homo sapiens) (UniProt P00533). The assay is described as follows: EGFR binders on small-molecule microarrays, primary screen, biochemical, small-molecule microarray, 635 nm fluorescence (AID 1104).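 Further: score merges 667 nm emission intensity with spot signal to noise over triplicate slides.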 The settings on record: EGFR binding, higher = more signal.
In assay [8] the target is Follistatin-related protein 3 (Homo sapiens) (UniProt O95633). The assay is described as follows: FSTL3 binders on small-molecule microarrays, primary screen, biochemical, small-molecule microarray, 635 nm fluorescence (AID 1105).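 Further: score merges emission near 667 nm and signal to noise per printed spot across three slides.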 The settings on record: FSTL3 binding, higher = more signal.
In assay [9] the target is Dickkopf-related protein 1 (Homo sapiens) (UniProt O94907). Briefly: DKK1 binders on small-molecule microarrays, primary screen, biochemical, small-molecule microarray, 635 nm fluorescence scan (AID 1106).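 Further: score merges emission near 667 nm with signal to noise over three replicate slides.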 The following applies: DKK1 binding, higher = more signal.
Assay [10] deals with Inhibin beta A chain (activin A). Briefly: INHBA (activin A) binders on microarrays, primary screen, biochemical, small-molecule microarray, 635 nm fluorescence scan (AID 1107).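 Further: mouse activin A protein probed at 4.33 µg/mL on printed slides; score merges bound-protein fluorescence near 667 nm with spot signal-to-noise.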 The following applies: small-molecule microarray binding, higher = more signal.

Active and inactive are the calls of the source.

Chain of Follistatin-related protein 3 (Homo sapiens) (O95633 whole entry, looked up): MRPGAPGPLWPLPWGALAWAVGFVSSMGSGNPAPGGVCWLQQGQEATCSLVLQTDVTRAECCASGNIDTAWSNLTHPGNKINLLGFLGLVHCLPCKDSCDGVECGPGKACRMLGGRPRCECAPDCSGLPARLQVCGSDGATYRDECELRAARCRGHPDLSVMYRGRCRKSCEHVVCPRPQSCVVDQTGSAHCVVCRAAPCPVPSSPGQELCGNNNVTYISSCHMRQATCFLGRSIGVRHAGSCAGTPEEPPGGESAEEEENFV
Chain of Fibroblast growth factor 10 (Homo sapiens) (O15520 whole entry, looked up): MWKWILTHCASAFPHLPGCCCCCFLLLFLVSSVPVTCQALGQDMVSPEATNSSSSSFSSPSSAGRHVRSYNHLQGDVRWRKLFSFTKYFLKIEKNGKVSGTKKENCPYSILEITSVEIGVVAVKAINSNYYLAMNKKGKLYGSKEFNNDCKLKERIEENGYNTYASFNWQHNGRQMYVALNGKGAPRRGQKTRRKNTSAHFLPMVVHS
Chain of Dickkopf-related protein 1 (Homo sapiens) (O94907 whole entry, looked up): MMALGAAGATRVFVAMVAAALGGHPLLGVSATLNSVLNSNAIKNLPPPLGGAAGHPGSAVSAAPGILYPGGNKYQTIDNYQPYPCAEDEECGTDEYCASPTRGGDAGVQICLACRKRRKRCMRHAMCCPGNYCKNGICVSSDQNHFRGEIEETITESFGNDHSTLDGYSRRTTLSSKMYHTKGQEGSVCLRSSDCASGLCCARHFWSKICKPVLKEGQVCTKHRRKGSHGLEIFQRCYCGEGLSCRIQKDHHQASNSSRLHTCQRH
Chain of Epidermal growth factor receptor (Homo sapiens) (P00533 whole entry, looked up): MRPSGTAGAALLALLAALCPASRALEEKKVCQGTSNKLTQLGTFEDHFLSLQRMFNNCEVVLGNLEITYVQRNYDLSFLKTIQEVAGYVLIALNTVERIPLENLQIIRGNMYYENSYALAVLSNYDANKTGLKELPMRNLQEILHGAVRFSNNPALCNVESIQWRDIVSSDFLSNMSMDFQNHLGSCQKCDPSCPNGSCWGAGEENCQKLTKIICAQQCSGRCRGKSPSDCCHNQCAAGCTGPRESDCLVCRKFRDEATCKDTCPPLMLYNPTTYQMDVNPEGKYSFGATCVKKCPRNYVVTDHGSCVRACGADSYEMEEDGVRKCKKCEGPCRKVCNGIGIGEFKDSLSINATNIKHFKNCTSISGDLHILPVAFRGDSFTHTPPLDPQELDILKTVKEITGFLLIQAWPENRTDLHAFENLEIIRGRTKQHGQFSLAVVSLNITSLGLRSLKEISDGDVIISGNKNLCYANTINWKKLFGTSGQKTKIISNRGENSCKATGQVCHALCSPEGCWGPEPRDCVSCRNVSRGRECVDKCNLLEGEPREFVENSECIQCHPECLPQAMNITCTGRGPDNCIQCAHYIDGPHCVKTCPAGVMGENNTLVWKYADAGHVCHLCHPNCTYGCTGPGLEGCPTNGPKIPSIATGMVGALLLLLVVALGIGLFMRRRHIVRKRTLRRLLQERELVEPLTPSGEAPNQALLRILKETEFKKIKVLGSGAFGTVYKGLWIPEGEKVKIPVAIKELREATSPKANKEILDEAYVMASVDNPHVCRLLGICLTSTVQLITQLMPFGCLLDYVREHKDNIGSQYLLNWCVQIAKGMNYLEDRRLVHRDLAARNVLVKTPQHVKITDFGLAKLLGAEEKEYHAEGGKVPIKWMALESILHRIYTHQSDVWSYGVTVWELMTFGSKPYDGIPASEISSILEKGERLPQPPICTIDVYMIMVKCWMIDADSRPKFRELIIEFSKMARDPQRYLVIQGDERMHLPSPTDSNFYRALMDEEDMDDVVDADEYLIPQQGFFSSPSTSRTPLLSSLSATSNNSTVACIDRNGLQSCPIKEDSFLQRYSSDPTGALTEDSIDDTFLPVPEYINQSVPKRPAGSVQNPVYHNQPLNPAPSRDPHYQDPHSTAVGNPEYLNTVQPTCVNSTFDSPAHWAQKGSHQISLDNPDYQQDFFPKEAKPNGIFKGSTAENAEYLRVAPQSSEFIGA

As to `O=C1c2ccccc2C(=O)C2CC([C@H]3Oc4ccccc4S(=O)(=O)N4CCC[C@@H]34)=CCC12` (stereo not given in full), the composite z-score was -0.41 in [1]; -0.158 in [2]; -0.119 in assay [3]; 0.0804 in assay [5]; 0.301 in [6]; 0.153 in assay [7]. Further, the figures for the composite z-score in [8], in assay [9] and in [10] were -0.26, 0.187 and 0.771, respectively. Moreover, the z-score in [4] was -0.279 (inactive).

With `COCCOC(=O)N1C(=O)[C@@]2(c3cc(C#CCNC(N)=O)ccc31)[C@H](c1ccc(OCCO)cc1)N1[C@H](c3ccccc3)[C@H](c3ccccc3)OC(=O)[C@H]1[C@@H]2C(=O)N1CCN(c2ncccn2)CC1`, the composite z-score in [1] came out at 0.832; in assay [2], 0.46; in assay [3], 0.978; in assay [5], 1.25; in assay [6], 0.824; in assay [7], 0.612. The composite z-score was 1.3 in assay [8], 0.564 in assay [9] and 1.46 in [10]. Moreover, in assay [4], the z-score is -0.37 (inactive).

With `CCCCCCCCCCC(O)C1C=CC2C(=O)NC(=O)C2N1Nc1ccccn1` (stereo not given), the composite z-score in [1] was 1.07; in [2], 0.482; in assay [3], 0.883; in assay [5], -0.649; in assay [6] it was -0.811; in [7], -0.689. Besides, the composite z-score in assay [8] is -0.448; in [9], -0.765; in assay [10], 0.997. The z-score in [4] was 0.447 (inactive).

Consider `COc1ccc(C#Cc2ccc3c(c2)[C@]2(C(=O)N3)[C@H](C(N)=O)[C@H]3C(=O)O[C@H](c4ccccc4)[C@H](c4ccccc4)N3[C@@H]2c2ccc(O)cc2)cc1`, for which the composite z-score turned out to be 0.818 in [1]; 0.153 in [2]; 0.411 in assay [3]; 0.904 in assay [5]; 0.491 in assay [6]; 0.248 in [7]. Further, the composite z-score in [8] was 0.313; in assay [9], 0.0346; in assay [10] it was -0.116. For the same compound, the z-score in assay [4] was 10.5 (active).

With `COC(=O)[C@@]1(Cc2ccccc2)[C@H]2c3cc(C(=O)N(C)C)n(Cc4ccc(O)c(OC)c4)c3C[C@H]2CN1C(=O)c1ccccc1`, the composite z-score in [1] is 1.37; in [2], 0.722; in [3] it was 0.295; in assay [5], -0.27; in assay [6], 0.255; in [7], -0.34. Moreover, the composite z-score is 0.764 in [8], -0.65 in assay [9] and 0.637 in [10]. Further, the z-score in [4] is -6.3 (inactive).

With `COCCCNC(=O)[C@]1(Cc2ccccc2)N=C(c2ccc(OCCCO)cc2)O[C@@H]1c1ccccc1N=[N+]=[N-]`, the composite z-score was 0.816 in assay [1]; 0.346 in assay [2]; 0.879 in assay [3]; 1.26 in [5]; 1.33 in [6]; -0.184 in assay [7]. In addition, the composite z-score in assay [8] is 0.481; in assay [9], -0.267; in assay [10], 0.618. In assay [4], the z-score was -1.51 (inactive).

Take `CN(C)CCCN1C(=O)[C@@]2(Cc3ccccc31)c1ccccc1C(=O)N(Cc1ccccc1)[C@H]2c1ccc(CO)cc1`: the composite z-score in [1] was 0.74; in [2], -0.152; in assay [3], 0.113; in [5] it was -0.622; in assay [6], 0.54; in assay [7], -0.306. The composite z-score turned out to be 0.408 in assay [8], 0.0366 in assay [9] and 0.799 in [10]. The z-score in assay [4] was -0.773 (inactive).

For `O=C1CSC(c2cccc([N+](=O)[O-])c2)N1c1ccccc1` (stereo not given), the composite z-score in assay [1] was -0.125; in assay [2], 0.136; in assay [3], -0.342; in assay [5], 0.523; in assay [6], 0.401; in [7], 0.354. Further, the composite z-score in [8] came out at 0.404; in [9], 0.661; in [10], 0.154. The z-score in [4] is 0.187 (inactive).

As for `COC(=O)C(CC#Cc1ccc2c(c1)[C@]1(C(=O)N2)[C@H](c2ccc(O)cc2)N2[C@H](c3ccccc3)[C@H](c3ccccc3)OC(=O)[C@H]2[C@@H]1C(=O)O)C(=O)OC`, the composite z-score in assay [1] is 1.26; in [2], -0.114; in assay [3], 0.374; in assay [5], 0.159; in assay [6] it was -0.375; in assay [7], -0.297. Moreover, the composite z-score is 0.528 in assay [8], -0.217 in assay [9] and 0.201 in assay [10]. Also, the z-score in assay [4] is -0.226 (inactive).

Turning to `O=C1NC(=O)C2C1C=CC(C(O)CCc1ccccc1)N2Nc1ccccn1` (stereo not given), the composite z-score in assay [1] stood at 0.539; in assay [2], 0.673; in assay [3], 0.778; in assay [5], 0.165; in [6], 0.44; in assay [7], 0.261. Further, the composite z-score is 0.155 in [8], 0.156 in assay [9] and 0.584 in assay [10]. The z-score in [4] was -0.735 (inactive).

Regarding `CCOC(=O)C[C@H]1[C@H](OC(=O)Cc2ccc3c(c2)OCO3)[C@@H](NC(=O)c2ccccc2)c2cc(OCCCO)ccc2N1C(=O)c1ccccc1`, the composite z-score was -0.0111 in [1]; -0.0126 in [2]; -0.0843 in assay [3]; 0.603 in assay [5]; 0.505 in assay [6]; 0.437 in assay [7]. The composite z-score in assay [8] was 0.371; in assay [9], 0.276; in [10], 0.524. Moreover, the z-score in [4] is -0.299 (inactive).

Turning to `CC(C)C[C@H]1NC(=O)[C@H](C)NC(=O)[C@@]23C(=O)N[C@@H](Cc4ccccc4)C2[C@H](C)[C@@]2(C)O[C@H]2C3/C=C/C/C=C\CNC1=O` (stereo not given in full), the composite z-score was 0.0682 in assay [1]; -0.597 in assay [2]; -0.376 in [3]; -0.148 in assay [5]; -0.294 in [6]; -0.0275 in assay [7]. Further, the composite z-score in assay [8] was 0.461; in [9], 0.29; in [10] it was 1.55. In addition, the z-score in assay [4] was 0.271 (inactive).

Consider `CCCCCCC#C[Si](O[C@H](c1ccccc1)c1cn(Cc2cccc(Cl)c2)nn1)(C(C)C)C(C)C`, for which the composite z-score is 1.11 in assay [1]; -0.166 in assay [2]; -0.287 in assay [3]; 0.155 in assay [5]; 0.57 in assay [6]; 0.269 in [7]. The composite z-score stood at 0.309 in assay [8], 0.0628 in assay [9] and 0.308 in [10]. Besides, the z-score in [4] was -0.577 (inactive).

For the compound `CN(C)C(=O)[C@@]1(CCS(=O)(=O)c2ccccc2)N=C(c2ccc(OCCCO)cc2)O[C@H]1c1ccccc1CN=[N+]=[N-]`, the composite z-score in [1] is 1.02; in [2], 0.182; in assay [3] it was 0.286; in assay [5] it was 1.41; in assay [6], 1.36; in assay [7] it was 0.27. The composite z-score stood at 0.922 in [8], 0.52 in assay [9] and 0.69 in assay [10]. In addition, the z-score in [4] is -0.863 (inactive).

On to `C=CC[C@@]1(C(=O)NCCN2CCOCC2)N=C(c2ccc(OCCCO)cc2)O[C@@H]1c1ccccc1`, for which the composite z-score in [1] was 1.28; in assay [2], 0.449; in [3], 0.853; in [5], 1.5; in assay [6], 1.29; in assay [7] it was 0.802. In addition, the composite z-score in assay [8] turned out to be 1.22; in [9] it was 0.785; in assay [10] it was 0.726. Also, the z-score in assay [4] is -0.161 (inactive).

Consider `COc1ccccc1CN1C(=O)c2ccccc2[C@@]2(Cc3ccccc3N(C3CC3)C2=O)[C@@H]1c1ccc(CO)cc1`, for which the composite z-score was 0.76 in [1]; -0.0899 in [2]; 0.322 in assay [3]; -0.671 in assay [5]; -0.928 in assay [6]; -0.724 in assay [7]. For the same compound, the figures for the composite z-score in assay [8], in assay [9] and in assay [10] were -0.279, -0.535 and 0.52, respectively. Moreover, the z-score in assay [4] is 0.312 (inactive).

In the case of `COC(=O)C(CC#Cc1ccc2c(c1)[C@]1(C(=O)N2)[C@H](c2ccc(O)cc2)N2[C@H](c3ccccc3)[C@H](c3ccccc3)OC(=O)[C@H]2[C@@H]1C(N)=O)C(=O)OC`, the composite z-score in [1] is -0.532; in [2] it was -0.207; in assay [3], 0.613; in assay [5], -1.48; in assay [6], -1.29; in assay [7], -0.856. Besides, the composite z-score was -1.89 in [8], -0.841 in [9] and -0.611 in [10]. The z-score in [4] is -0.192 (inactive).
